Assay results from PubChem BioAssay AID1159580 (chemical genetic matrix, 2015).
Screen size: about 5,500 compounds; about 2,000 (36%) were called active. Inconclusive results (about 18%) are left out. Rule as the data show it: active = normalized growth mostly below about 0.91 (no sharp cut-off); inconclusive = no clear call, values can overlap the other calls; inactive = mostly above about 0.92. This is one part of the list.

Assay: chemical genetic growth profiling, strain panel (AID 1159580);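 also: tested at 20 µM; growth read once vehicle control cultures reached saturation at 30 °C; 1 = growth at the plate median or of vehicle wells; lower values mean less growth of the strain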
Settings: growth OD

Measured: normalized growth

CCc1cccc(C)c1N(C(=O)CCl)C(C)COC (stereo unspecified)
inactive: S. cerevisiae deletion strains, locus YAL013W, strain DEP1, active compounds read low 1.01 | S. cerevisiae deletion strains, locus YBR021W, strain FUR4, active compounds read low 0.996 | S. cerevisiae deletion strains, locus YBR229C, strain ROT2, active compounds read low 1 | S. cerevisiae deletion strains, locus YCL029C, strain bik1, active compounds read low 1.02 | S. cerevisiae deletion strains, locus YDL035C, strain GPR1, active compounds read low 1.02 | S. cerevisiae deletion strains, locus YDL074C, strain BRE1, active compounds read low 1.02 | S. cerevisiae deletion strains, locus YDL101C, strain DUN1, active compounds read low 1.02 | S. cerevisiae deletion strains, locus YDL134C, strain PPH21, active compounds read low 1.01 | S. cerevisiae deletion strains, locus YDL185W, strain tfp1, active compounds read low 1.02 | S. cerevisiae deletion strains, locus YDL192W, strain arf1, active compounds read low 1.02 | S. cerevisiae deletion strains, locus YDR101C, strain arx1, active compounds read low 1.01 | S. cerevisiae deletion strains, locus YDR150W, strain NUM1, active compounds read low 1.01 | S. cerevisiae deletion strains, locus YDR162C, strain NBP2, active compounds read low 1.01 | S. cerevisiae deletion strains, locus YDR318W, strain mcm21, active compounds read low 1.01 | S. cerevisiae deletion strains, locus YDR388W, active compounds read low 1.01 | S. cerevisiae deletion strains, locus YDR502C, strain sam2, active compounds read low 1.02 | S. cerevisiae deletion strains, locus YEL061C, strain CIN8, active compounds read low 1.01 | S. cerevisiae deletion strains, locus YER110C, active compounds read low 1.02 | S. cerevisiae deletion strains, locus YER155C, strain BEM2, active compounds read low 1.01 | S. cerevisiae deletion strains, locus YER167W, strain BCK2, active compounds read low 1.02 | S. cerevisiae deletion strains, locus YGL078C, strain dbp3, active compounds read low 1.01 | S. cerevisiae deletion strains, locus YGL086W, strain mad1, active compounds read low 1.01 | S. cerevisiae deletion strains, locus YGL248W, strain PDE1, active compounds read low 1.01 | S. cerevisiae deletion strains, locus YGR078C, strain PAC10, active compounds read low 1.02 | S. cerevisiae deletion strains, locus YGR135W, strain pre9, active compounds read low 1.01 | S. cerevisiae deletion strains, locus YGR229C, strain SMI1, active compounds read low 1.03 | S. cerevisiae deletion strains, locus YGR252W, strain gcn5, active compounds read low 1.01 | S. cerevisiae deletion strains, locus YHR030C, strain SLT2, active compounds read low 1.01 | S. cerevisiae deletion strains, locus YHR079C, strain IRE1 (second series), active compounds read low 1.02 | S. cerevisiae deletion strains, locus YHR094C, strain hxt1, active compounds read low 1.02 | S. cerevisiae deletion strains, locus YHR129C, strain ARP1, active compounds read low 1.01 | S. cerevisiae deletion strains, locus YHR200W, strain rpn10, active compounds read low 1.02 | S. cerevisiae deletion strains, locus YIL066C, strain RNR3, active compounds read low 1.02 | S. cerevisiae deletion strains, locus YIL073C, strain SPO22, active compounds read low 1.05 | S. cerevisiae deletion strains, locus YIL125W, strain kgd1, active compounds read low 1.02 | S. cerevisiae deletion strains, locus YIR030C, strain dcg1, active compounds read low 1.02 | S. cerevisiae deletion strains, locus YJL095W, strain BCK1, active compounds read low 0.991 | S. cerevisiae deletion strains, locus YJL134W, strain LCB3, active compounds read low 1.02 | S. cerevisiae deletion strains, locus YJL168C, strain set2, active compounds read low 1.01 | S. cerevisiae deletion strains, locus YJL187C, strain SWE1 (second series), active compounds read low 1.01 | S. cerevisiae deletion strains, locus YJR043C, strain POL32, active compounds read low 1.02 | S. cerevisiae deletion strains, locus YJR075W, strain HOC1, active compounds read low 1.01 | S. cerevisiae deletion strains, locus YKL009W, strain mrt4, active compounds read low 1.03 | S. cerevisiae deletion strains, locus YKL068W, active compounds read low 1.01 | S. cerevisiae deletion strains, locus YKL085W, strain MDH1 (second series), active compounds read low 1.02 | S. cerevisiae deletion strains, locus YKL085W, strain MDH1, active compounds read low 1.02 | S. cerevisiae deletion strains, locus YKL190W, strain CNB1, active compounds read low 1.02 | S. cerevisiae deletion strains, locus YKR001C, strain vps1, active compounds read low 1.03 | S. cerevisiae deletion strains, locus YLR039C, strain RIC1, active compounds read low 0.993 | S. cerevisiae deletion strains, locus YLR058C, strain SHM2, active compounds read low 1.01 | S. cerevisiae deletion strains, locus YLR102C, strain apc9, active compounds read low 1.02 | S. cerevisiae deletion strains, locus YLR262C, strain YPT6, active compounds read low 1.03 | S. cerevisiae deletion strains, locus YLR268W, strain sec22, active compounds read low 1.01 | S. cerevisiae deletion strains, locus YLR330W, strain CHS5, active compounds read low 1.01 | S. cerevisiae deletion strains, locus YLR342W, strain FKS1 (second series), active compounds read low 1.04 | S. cerevisiae deletion strains, locus YLR371W, strain rom2, active compounds read low 1.02 | S. cerevisiae deletion strains, locus YLR418C, strain cdc73, active compounds read low 1.01 | S. cerevisiae deletion strains, locus YML016C, strain PPZ1, active compounds read low 1.01 | S. cerevisiae deletion strains, locus YML032C, strain rad52, active compounds read low 0.992 | S. cerevisiae deletion strains, locus YML124C, strain tub3, active compounds read low 1.02 | S. cerevisiae deletion strains, locus YMR078C, strain ctf18, active compounds read low 1.02 | S. cerevisiae deletion strains, locus YMR223W, strain ubp8, active compounds read low 1.02 | S. cerevisiae deletion strains, locus YMR263W, strain SAP30, active compounds read low 1 | S. cerevisiae deletion strains, locus YMR307W, strain GAS1, active compounds read low 1 | S. cerevisiae deletion strains, locus YNL067W, strain RPL9B, active compounds read low 1.01 | S. cerevisiae deletion strains, locus YNL128W, strain TEP1, active compounds read low 1.01 | S. cerevisiae deletion strains, locus YNL153C, strain GIM3, active compounds read low 1.01 | S. cerevisiae deletion strains, locus YNL233W, strain BNI4, active compounds read low 1.01 | S. cerevisiae deletion strains, locus YNL250W, strain rad50, active compounds read low 1.01 | S. cerevisiae deletion strains, locus YNL271C, strain bni1, active compounds read low 1.03 | S. cerevisiae deletion strains, locus YNL298W, strain CLA4, active compounds read low 1.02 | S. cerevisiae deletion strains, locus YNL307C, strain MCK1, active compounds read low 1.02 | S. cerevisiae deletion strains, locus YNL322C, strain KRE1, active compounds read low 1.01 | S. cerevisiae deletion strains, locus YNR052C, strain pop2, active compounds read low 1.02 | S. cerevisiae deletion strains, locus YOL006C, strain TOP1, active compounds read low 1.03 | S. cerevisiae deletion strains, locus YOL012C, strain htz1 0.819 | S. cerevisiae deletion strains, locus YOL147C, strain pex11, active compounds read low 1.02 | S. cerevisiae deletion strains, locus YOR061W, strain CKA2, active compounds read low 1.01 | S. cerevisiae deletion strains, locus YOR069W, strain VPS5, active compounds read low 1.01 | S. cerevisiae deletion strains, locus YOR136W, strain idh2, active compounds read low 1.01 | S. cerevisiae deletion strains, locus YOR144C, strain elg1, active compounds read low 1.02 | S. cerevisiae deletion strains, locus YOR184W, strain ser1, active compounds read low 1.03 | S. cerevisiae deletion strains, locus YOR316C, strain cot1, active compounds read low 1.02 | S. cerevisiae deletion strains, locus YPL055C, strain LGE1, active compounds read low 1.03 | S. cerevisiae deletion strains, locus YPL241C, strain CIN2, active compounds read low 1.02 | S. cerevisiae deletion strains, locus YPR119W, strain clb2, active compounds read low 1.01 | S. cerevisiae deletion strains, locus YPR141C, strain kar3, active compounds read low 1.02 | S. cerevisiae deletion strains, locus YPR163C, strain tif3, active compounds read low 1.02 | S. cerevisiae deletion strains, locus YPR167C, strain met16, active compounds read low 1.02 | S. cerevisiae deletion strains, strain wtn01, active compounds read low 1.02 | S. cerevisiae strains, strain wild type, active compounds read low 1
